{"source": "PubChem BioAssay (NCI)", "note": "“And” between values parts separate entries of the source, which are not always exact repeats. Identical values can stand only once. The panel holds about 83,000 compounds, 20% with a hit somewhere; the sample as a whole holds those more often.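 Plates (96-well) were seeded with cells, treated with compound at one concentration, and incubated for 48 hours before percent growth was determined.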 Values without a mark were called inactive. The source made the active and inactive calls. Rule for the calls: active = growth percent below 10; inactive = the rest."}
{"tested_on": "OVCAR-3 ovarian", "assay": "NCI-60 one-dose screen, 48 h (100 = growth as untreated, 0 = no growth, -100 = all killed)", "conditions": "100 µM"}
{"smiles": "CN(C)C(=O)c1ccc(SC(=S)NCc2ccccc2)cc1", "growth": "46.9%"}
{"smiles": "COc1ccc(-c2cscc2N)cc1", "growth": "40.9%"}
{"smiles": "O=C(Nc1c(Cl)cccc1Cl)Oc1cccc2cccnc12", "growth": "4.16% (active)"}
{"smiles": "O=C(Nc1cccc(Br)c1)Oc1cccc2cccnc12", "growth": "-74.7% (active)"}
{"smiles": "O=C(O)c1c(Cl)c(Cl)c(Cl)c(Cl)c1-c1c2cc(I)c(=O)c(I)c-2oc2c(I)c(O)c(I)cc12", "growth": "-26.1% (active)"}
{"tested_on": "HS 578T breast", "assay": "NCI-60 one-dose screen, 48 h (100 = growth as untreated, 0 = no growth, -100 = all killed)", "conditions": "10 µM"}
{"smiles": "O=C(Nc1c(Cl)cccc1Cl)Oc1cccc2cccnc12", "growth": "90.6%"}
{"smiles": "O=C(Nc1cccc(Br)c1)Oc1cccc2cccnc12", "growth": "110%"}
{"smiles": "O=C(O)c1c(Cl)c(Cl)c(Cl)c(Cl)c1-c1c2cc(I)c(=O)c(I)c-2oc2c(I)c(O)c(I)cc12", "growth": "107% and 93.5%"}
{"tested_on": "HS 578T breast", "assay": "NCI-60 one-dose screen, 48 h (100 = growth as untreated, 0 = no growth, -100 = all killed)", "conditions": "10 µM unless noted"}
{"smiles": "O=[N+]([O-])c1ccc2c(N=Nc3ccc4ccccc4c3O)c(O)cc(S(=O)(=O)O)c2c1", "growth": "105%"}
{"smiles": "O=C(Nc1cccc(Br)c1)Oc1ccc(Cl)c2cccnc12", "growth": "50.9% [100 µM]"}
{"smiles": "Oc1c(Cl)cc(Cl)c2cccnc12", "growth": "72.9% and 52%"}
{"smiles": "COC(=O)[C@@]12OC[C@]34[C@H]([C@@H](O)[C@@H]1O)[C@@]1(C)[C@H](O)C(=O)C=C(C)[C@@H]1C[C@H]3OC(=O)C(OC(C)=O)[C@@H]24", "note": "(stereo not given in full)", "growth": "-33% (active)"}
{"smiles": "CNC(=O)N/N=C/c1ccc([N+](=O)[O-])o1", "growth": "98.1%"}
{"smiles": "O=C1C2=C(Nc3cc([N+](=O)[O-])ccc3N2)OC1c1c2ccccc2cc2ccccc12", "note": "(stereo not given)", "growth": "73.6%"}
{"smiles": "COc1cc(/C=C(/C)C[N+](=O)[O-])ccc1O", "growth": "98.7%"}
{"smiles": "O=C(O)c1ccc2c3c(ncnc13)-c1ccccc1C2=O", "growth": "5.48% (active)"}
{"smiles": "Cc1ccc2nc(C[n+]3ccc4ccccc4c3)ccc2c1", "growth": "90.8%"}
{"smiles": "C=C(Cl)C(=NC(C)(C)C)Nc1ccccc1C", "growth": "96.5%"}
{"smiles": "O=C1OCc2cccc3cccc1c23", "growth": "102%"}
{"smiles": "NC(N)=N/N=C/c1ccc([N+](=O)[O-])o1", "growth": "105%"}
{"smiles": "N#CSCc1c(Cl)cccc1Cl", "growth": "80.6%"}
{"smiles": "CC(=O)ON=C1C=CC(=C(C#N)c2ccccc2)C=C1", "growth": "15.5%"}
{"smiles": "CCCCCCCCCCCCCCCCCCOP(=O)([O-])OC1CC[N+](C)(C)CC1", "growth": "11.8%"}
{"smiles": "C[n+]1c(/C=C/c2ccc([N+](=O)[O-])cc2)ccc2ccccc21", "growth": "99.7%"}
{"smiles": "c1ccc2c(c1)Nc1cc3ccccc3cc1N2", "growth": "53.4%"}
{"smiles": "CCOC(=O)/C(=C\\c1ccc(-c2ccccc2)cc1)C(C)=O", "growth": "103%"}
{"smiles": "O=C1c2ccccc2C(=O)c2sc(Nc3ccc(Cl)cc3)nc21", "growth": "70.6%"}
{"smiles": "COc1ccc2nc3cc(Cl)ccc3c(NCCNc3c4ccc(Cl)cc4nc4ccc(OC)cc34)c2c1", "growth": "-34.9% (active)"}
{"smiles": "CCOC(=O)/C=C/c1ccc([N+](=O)[O-])o1", "growth": "98.1%"}
{"smiles": "COC(=O)c1nc(=S)[nH]c(C(=O)OC)c1C(=O)c1ccc2ccccc2c1", "growth": "103%"}
{"smiles": "COc1cc(NS(C)(=O)=O)ccc1Nc1c2ccccc2nc2ccccc12", "growth": "-6.75% [2.5 µM] (active)"}
{"smiles": "S=C(NCCNC(=S)[S][Sn]([c]1ccccc1)([c]1ccccc1)[c]1ccccc1)[S][Sn]([c]1ccccc1)([c]1ccccc1)[c]1ccccc1", "growth": "-14.5% (active)"}
{"smiles": "CN(C)C(=O)SC1=C(c2c(Cl)cccc2Cl)C(=O)c2ccccc21", "growth": "21.4%"}
{"smiles": "Cc1ccc2nc(-[n+]3cc4ccccc4cc3C)ccc2c1", "growth": "67.3%"}
{"smiles": "O=C(O)C1C2CC3C(OC(=O)C31)C2Br", "note": "(stereo not given)", "growth": "93.4% and 95.7%"}
